± gives the standard deviation of the averaged measurements. Over roughly 1,600 compounds, “normalized intracellular growth (luminescence, IQM-normalized) in RAW264.7 macrophages” has its median near 1; the lowest 2% begin near 0.43. The sample holds the lowest values, similar compounds and a random draw of the others, so the mix is not that of the screen.

The subject of this assay is Salmonella enterica serovar Typhimurium SL1344. As to the kind of experiment: normalized intracellular growth (luminescence, IQM-normalized) in RAW264.7 macrophages (fraction of plate interquartile mean); higher = more bacterial growth (less inhibition). As to conditions: 10 µM.

Regarding `CCCCCNC(=N)N/N=C/c1c[nH]c2ccc(OC)cc12`, the normalized intracellular growth is, setting by setting: (time point: T3 (3 h)) 1.05 ± 0.1; (time point: Tfinal (~6 h)) 1.08 ± 0.037.
For the molecule `CCC(=O)Oc1ccc2c(c1)CC[C@@H]1[C@@H]2CC[C@]2(C)[C@@H](OC(=O)CC)CC[C@@H]12`, the normalized intracellular growth was 0.977 ± 0.092 (time point: T3 (3 h)) and 0.934 ± 0.089 (time point: Tfinal (~6 h)).
For `O=C([O-])C(O)[C@H](O)[C@@H](O)[C@H](O)[C@H](O)CO.O=C([O-])C(O)[C@H](O)[C@@H](O)[C@H](O)[C@H](O)CO.[Ca+2]` (some centres not stated), the normalized intracellular growth runs as follows: (time point: T3 (3 h)) 1.04 ± 0.019; (time point: Tfinal (~6 h)) 1.06 ± 0.18.
For `Cc1c(OCC(F)(F)F)ccnc1C[S@@+]([O-])c1nc2ccccc2[nH]1`, in that order: 0.98 ± 0.076 and 1.18 ± 0.11.
In the case of `CC1=C(C)C(=O)C(C(CCCCCC(=O)O)c2ccccc2)=C(C)C1=O` (configuration not stated), the normalized intracellular growth reads like this: (time point: T3 (3 h)) 0.994 ± 0.042; (time point: Tfinal (~6 h)) 1.18 ± 0.085.
For the molecule `NC(=O)c1cc[n+](CC2=C(C(=O)O)N3C(=O)[C@@H](NC(=O)[C@@H](c4ccccc4)S(=O)(=O)[O-])[C@H]3SC2)cc1`, the normalized intracellular growth is, setting by setting: (time point: T3 (3 h)) 0.999 ± 0.056; (time point: Tfinal (~6 h)) 1.05 ± 0.028.
For `CCOc1ccc(NC(=O)CC(C)O)cc1` (configuration not stated) the same measures were 0.969 ± 0.045 and 1.202 ± 0.0076.
Take `CC(=O)N(CC(O)CO)c1c(I)c(C(=O)NCCO)c(I)c(C(=O)NCC(O)CO)c1I` (configuration not stated): the normalized intracellular growth turned out to be 0.938 ± 0.063 (time point: T3 (3 h)) and 1.17 ± 0.091 (time point: Tfinal (~6 h)).
For `OC[C@H]1O[C@H](O[C@]2(CCl)O[C@H](CCl)[C@@H](O)[C@@H]2O)[C@H](O)[C@@H](O)[C@H]1Cl`, in that order: 0.91 ± 0.095 and 0.0259 ± 0.0051.
On to `OC[C@H]1O[C@@H](O[C@@H]2[C@@H](CO)OC(O)(CO)[C@H]2O)[C@H](O)[C@@H](O)[C@H]1O` (mixture of isomers), for which the normalized intracellular growth turned out to be 0.999 ± 0.021 (time point: T3 (3 h)) and 0.958 ± 0.011 (time point: Tfinal (~6 h)).
For `OC[C@H]1O[C@H](O[C@H]2[C@H](O)[C@@H](O)C(O)O[C@@H]2CO)[C@H](O)[C@@H](O)[C@@H]1O` (some centres not stated) the same measures were 0.919 ± 0.086 and 0.986 ± 0.012.
For `COc1ccc(C(=O)c2ccc(C)cc2)c(O)c1` the same measures were 1.02 ± 0.028 and 0.926 ± 0.2.
For `COc1ccc(C(=O)c2ccccc2O)c(O)c1` the same measures were 1 ± 0.047 and 1.24 ± 0.031.
Consider `COc1ccc(C(=O)c2ccccc2)c(O)c1`, for which the normalized intracellular growth by setting is: (time point: T3 (3 h)) 0.948 ± 0.07; (time point: Tfinal (~6 h)) 0.417 ± 0.083.
For the molecule `Cc1cc(O)cc(C)c1Cl`, the normalized intracellular growth came out at 1.03 ± 0.075 (time point: T3 (3 h)) and 1.11 ± 0.071 (time point: Tfinal (~6 h)).
For `N=c1ccn2c(n1)O[C@H]1[C@H](O)[C@@H](CO)O[C@H]12`, in that order: 1 ± 0.029 and 1.16 ± 0.016.
For `CO/N=C1\CN(c2nc3c(cc2F)c(=O)c(C(=O)O)cn3C2CC2)CC1CN` (configuration not stated) the same measures were 0.967 ± 0.014 and 1.15 ± 0.048.
For `COc1c(N2C[C@@H]3CCCN[C@@H]3C2)c(F)cc2c(=O)c(C(=O)O)cn(C3CC3)c12` the same measures were 1.41 ± 0.1 and 0.00827 ± 0.001.
As to `CCn1cc(C(=O)O)c(=O)c2cc(F)c(N3CCNCC3)nc21`, the normalized intracellular growth is, setting by setting: (time point: T3 (3 h)) 0.916 ± 0.07; (time point: Tfinal (~6 h)) 0.245 ± 0.036.
For `CCn1cc(C(=O)O)c(=O)c2ccc(C)nc21` the same measures were 0.994 ± 0.03 and 0.881 ± 0.37.
For `COc1c(N2CCNC(C)C2)c(F)cc2c(=O)c(C(=O)O)cn(C3CC3)c12` (configuration not stated), in that order: 1.02 ± 0.13 and 0.015 ± 0.0035.
Turning to `CCn1cc(C(=O)O)c(=O)c2cc(F)c(N3CCNC(C)C3)c(F)c21` (configuration not stated), the normalized intracellular growth is, setting by setting: (time point: T3 (3 h)) 0.996 ± 0.098; (time point: Tfinal (~6 h)) 0.0187 ± 0.0027.
As to `CCn1cc(C(=O)O)c(=O)c2cnc(N3CCNCC3)nc21`, the normalized intracellular growth is 0.974 ± 0.034 (time point: T3 (3 h)) and 0.533 ± 0.082 (time point: Tfinal (~6 h)).
Take `CC(C)(CO)[C@@H](O)C(=O)NCCC(=O)NCCSSCCNC(=O)CCNC(=O)[C@H](O)C(C)(C)CO`: the normalized intracellular growth (time point: T3 (3 h)) turned out to be 0.981 ± 0.048 and the normalized intracellular growth (time point: Tfinal (~6 h)) is 0.976 ± 0.089.
For `OCc1cccnc1` the same measures were 1.056 ± 0.0048 and 0.97 ± 0.051.
Regarding `O=S(=O)(c1cccc2cnccc12)N1CCCNCC1`, the normalized intracellular growth runs as follows: (time point: T3 (3 h)) 1.02 ± 0.035; (time point: Tfinal (~6 h)) 1.13 ± 0.067.
For `NC(=O)NS(=O)(=O)c1ccc(N)cc1` the same measures were 0.98 ± 0.031 and 0.881 ± 0.095.
Regarding `FC(F)(Cl)C(F)(F)Cl`, the normalized intracellular growth turned out to be 1.02 ± 0.023 (time point: T3 (3 h)) and 0.675 ± 0.21 (time point: Tfinal (~6 h)).
Take `NC1CCN(c2c(F)cc3c(=O)c(C(=O)O)cn(C4CC4)c3c2Cl)C1` (configuration not stated): the normalized intracellular growth by setting is: (time point: T3 (3 h)) 1.49 ± 0.071; (time point: Tfinal (~6 h)) 0.00632 ± 0.00035.
For `CC(=O)OCC(=O)[C@@]1(O)CC[C@H]2[C@@H]3CCC4=CC(=O)C=C[C@]4(C)[C@@]3(Cl)[C@@H](Cl)C[C@@]21C`, in that order: 0.961 ± 0.062 and 1.13 ± 0.022.
For `CCCCCCCCCc1ccc(OCCOCCOCCOCCOCCOCCOCCOCCOCCO)cc1`, the normalized intracellular growth by setting is: (time point: T3 (3 h)) 0.99 ± 0.013; (time point: Tfinal (~6 h)) 1.1 ± 0.048.
For the molecule `NC(=O)C1(N2CCCCC2)CCN(CCCC(=O)c2ccc(F)cc2)CC1`, the normalized intracellular growth is, setting by setting: (time point: T3 (3 h)) 0.984 ± 0.085; (time point: Tfinal (~6 h)) 0.965 ± 0.16.
For `O=C(CCCN1CCC(O)(c2ccc(Cl)cc2)CC1)c1ccc(F)cc1` the same measures were 0.957 ± 0.056 and 1 ± 0.085.
For `O=C(CCCN1CCC(O)(c2ccc(Br)cc2)CC1)c1ccc(F)cc1`, in that order: 0.391 ± 0.23 and 1.28 ± 0.14.
In the case of `N[C@@H](CCC(=O)N[C@@H](CS)C(=O)NCC(=O)O)C(=O)O`, the normalized intracellular growth is, setting by setting: (time point: T3 (3 h)) 1.1 ± 0.056; (time point: Tfinal (~6 h)) 0.832 ± 0.11.
For `CC(C)CCCC(C)NC(C)C` (configuration not stated), in that order: 1 ± 0.017 and 0.999 ± 0.11.
For `Cc1ccc(S(=O)(=O)NCl)cc1` the same measures were 0.946 ± 0.021 and 0.902 ± 0.052.
As for `OCc1ccccc1O`, the normalized intracellular growth is, setting by setting: (time point: T3 (3 h)) 1.07 ± 0.017; (time point: Tfinal (~6 h)) 1.01 ± 0.022.
For `CC1CCc2c(N3CCC(O)CC3)c(F)cc3c(=O)c(C(=O)O)cn1c23` (configuration not stated), in that order: 0.894 ± 0.051 and 0.0538 ± 0.029.
Take `CC1CCc2cc(F)cc3c(=O)c(C(=O)O)cn1c23` (configuration not stated): the normalized intracellular growth runs as follows: (time point: T3 (3 h)) 0.937 ± 0.026; (time point: Tfinal (~6 h)) 0.389 ± 0.025.
For the molecule `N[C@@H](Cc1ccc(O)cc1)C(=O)O`, the normalized intracellular growth reads like this: (time point: T3 (3 h)) 0.934 ± 0.037; (time point: Tfinal (~6 h)) 0.846 ± 0.31.

The values are drawn from the supplement of paper PMC6331611.
